Read-out in assay [1]: Thrombomodulin, THBD (gene 7056)
Description: BSK_CASM3C_Thrombomodulin: BioMAP Diversity Plus: CASM3C Assay for Thrombomodulin Biomarker Activity (AID 2283051).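 Note: thrombomodulin protein level measured by ELISA 24 h after dosing.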 As to conditions: primary human coronary artery smooth muscle cells; actives raise or lower the signal.

Read-out in assay [2]: Tissue Factor, F3 (gene 2152)
Description: BSK_CASM3C_TissueFactor: BioMAP Diversity Plus: CASM3C Assay for Tissue Factor Biomarker Activity (AID 2283052).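 Note: cell surface tissue factor protein level read by ELISA.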 As to conditions: primary human coronary artery smooth muscle cells; actives raise or lower the signal.

Read-out in assay [3]: Interferon-gamma inducible Protein 10 (IP10), CXCL10 (gene 3627)
Description: BSK_hDFCGF_IP10: BioMAP Diversity Plus: hDFCGF Assay for Interferon-gamma inducible Protein 10 (IP10) Biomarker Activity (AID 2283053). As to conditions: primary human foreskin fibroblasts; actives raise or lower the signal. The method in brief:
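Cells: human dermal foreskin fibroblasts. Exposure: 24 h post-dosing. Detection: IP-10 ELISA, with values expressed against DMSO controls and fitted in both directions.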

Read-out in assay [4]: Urokinase-type plasminogen activator receptor (uPAR), PLAUR (gene 5329)
Nature of the assay: BSK_CASM3C_uPAR: BioMAP Diversity Plus: CASM3C Assay for Urokinase-type plasminogen activator receptor (uPAR) Biomarker Activity (AID 2283054).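 Note: cell-surface uPAR protein level quantified by ELISA.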 The note with it: primary human coronary artery smooth muscle cells; actives raise or lower the signal.

Read-out in assay [5]: Vascular cell adhesion molecule 1 (VCAM1), VCAM1 (gene 7412)
Nature of the assay: BSK_CASM3C_VCAM1: BioMAP Diversity Plus: CASM3C Assay for Vascular cell adhesion molecule 1 (VCAM1) Biomarker Activity (AID 2283055).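 Note: VCAM-1 protein level quantified by ELISA on the cells.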 As to conditions: primary human coronary artery smooth muscle cells; actives raise or lower the signal.

Read-out in assay [6]: Collagen III, COL3A1 (gene 1281)
Nature of the assay: BSK_hDFCGF_CollagenIII: BioMAP Diversity Plus: hDFCGF Assay for Collagen III Biomarker Activity (AID 2283056). The note with it: primary human foreskin fibroblasts; actives raise or lower the signal. The essentials: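 hDFCGF primary human dermal fibroblasts; 24 h chemical exposure; collagen III by ELISA; bidirectional curve fit vs DMSO baseline (gain or loss of signal).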

Read-out in assay [7]: Epidermal growth factor receptor (EGFR), EGFR (gene 1956)
Nature of the assay: BSK_hDFCGF_EGFR: BioMAP Diversity Plus: hDFCGF Assay for Epidermal growth factor receptor (EGFR) Biomarker Activity (AID 2283057). As to conditions: primary human foreskin fibroblasts; actives raise or lower the signal. The method in brief: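 Dosing human primary skin fibroblasts, then measuring surface EGFR by ELISA at 24 h, gives the endpoint; gains and losses relative to DMSO were fitted in both directions.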

Read-out in assay [8]: Interleukin-8 (IL8), CXCL8 (gene 3576)
Description: BSK_hDFCGF_IL8: BioMAP Diversity Plus: hDFCGF Assay for Interleukin-8 (IL8) Biomarker Activity (AID 2283058). The note with it: primary human foreskin fibroblasts; actives raise or lower the signal. The essentials:
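ELISA read-out of IL-8 from primary human foreskin fibroblast cultures taken 24 h after dosing; values are bidirectional fits relative to DMSO vehicle.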

A short description of assay [9]: BSK_hDFCGF_Proliferation: Cell Proliferation Assessment in the BioMAP Diversity Plus: hDFCGF Assay (AID 2283059).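 Note: curves fitted for both rise and fall of signal versus DMSO baseline.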 As to conditions: primary human foreskin fibroblasts. The method in brief: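 Steps: dose primary human dermal fibroblasts (foreskin); […] fix in 10% TCA; stain with 0.1% SRB; read 560 nm; fit gain or loss of signal against DMSO.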
Read-out in assay [10]: Macrophage colony-stimulating factor (MCSF), CSF1 (gene 1435)
Description: BSK_hDFCGF_MCSF: BioMAP Diversity Plus: hDFCGF Assay for Macrophage colony-stimulating factor (MCSF) Biomarker Activity (AID 2283060). As to conditions: primary human foreskin fibroblasts; actives raise or lower the signal. The essentials: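 ELISA read-out of M-CSF in human dermal foreskin fibroblast cultures, 24 h after chemical dosing; gain or loss of signal fitted bidirectionally relative to DMSO baseline.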

The source made the active and inactive calls. Rule for the calls: active = hit-call score of the fitted dose curve at least 0.9, where 1 is the maximum; inactive = score below 0.9.

As to `Cc1cccc([N+](=O)[O-])c1C`, the outcome in assay [1], in [2], in [3], in assay [4], in assay [5] and in [6] was inactive. Besides, the outcome in assay [7], in assay [8], in assay [9] and in [10] was inactive.

Turning to `C=CCOC(=O)c1ccccc1C(=O)OCC=C`, the result in assay [1], in [2], in assay [3], in assay [4], in assay [5] and in [6] was inactive. The outcome in [7], in [8], in assay [9] and in assay [10] was inactive.

As for `CC(=O)OCCOCCOCCOC(C)=O`, the outcome in [1], in assay [2], in [3], in assay [4], in assay [5] and in assay [6] was inactive. The outcome in [7], in assay [8], in assay [9] and in [10] was inactive.

For the compound `CCCCCCOCCO`, the result in [1], in assay [2], in [3], in assay [4], in assay [5] and in [6] was inactive. The result in assay [7], in assay [8], in [9] and in assay [10] was inactive.

Take `O=[N+]([O-])C(CO)(CO)CO`: the result in assay [1], in assay [2], in [3], in assay [4], in assay [5] and in assay [6] was inactive. The outcome in [7], in assay [8] and in [10] was inactive. Also, the AC50 in [9] is 14.1 µM (active).

In the case of `Cc1ccc(N(C)C)cc1`, the result in assay [1], in assay [2], in assay [3], in [4], in [5] and in assay [6] was inactive. The result in assay [7], in assay [9] and in assay [10] was inactive.

With `COCCOCCOC`, the result in assay [1], in assay [2], in assay [3], in assay [4], in [5] and in [7] was inactive. For the same compound, the outcome in assay [8], in [9] and in [10] was inactive. The AC50 in [6] is 0.148 µM (active).

Turning to `CCCc1cc(=O)[nH]c(=S)[nH]1`, the result in assay [1], in [2], in assay [3], in [4], in [5] and in assay [6] was inactive. The outcome in [7], in assay [8], in [9] and in assay [10] was inactive.

As to `CCOC(=O)CCC(=O)OCC`, the outcome in assay [1], in assay [2], in [3], in assay [4], in assay [5] and in assay [6] was inactive. For the same compound, the result in assay [7], in assay [8], in assay [9] and in [10] was inactive.

`CCOC(=O)C(C)(C)Oc1ccc(Cl)cc1`: the outcome in assay [1], in assay [2], in [3], in assay [4], in assay [5] and in assay [6] was inactive. The result in assay [7], in [8], in assay [9] and in assay [10] was inactive.

Turning to `NCC1(Cc2noc(=O)[nH]2)CCCCC1`, the result in [1], in assay [2], in [3], in assay [4], in [5] and in assay [6] was inactive. For the same compound, the outcome in [7], in assay [8], in [9] and in assay [10] was inactive.

Take `CCCCOC(=O)CCCCCCCCC(=O)OCCCC`: the result in assay [1], in [2], in assay [3], in assay [4], in assay [5] and in assay [6] was inactive. In addition, the result in assay [7], in assay [8], in assay [9] and in [10] was inactive.

For the compound `CCNc1cccc(C)c1`, the result in assay [1], in assay [2], in assay [3], in assay [4], in assay [5] and in [6] was inactive. Besides, the result in assay [7], in assay [8], in assay [9] and in assay [10] was inactive.

As to `C[Si]1(C)O[Si](C)(C)O[Si](C)(C)O[Si](C)(C)O1`, the outcome in assay [1], in [2], in assay [3], in assay [4], in assay [5] and in assay [6] was inactive. Moreover, the outcome in assay [7], in assay [8], in assay [9] and in assay [10] was inactive.

In the case of `Cc1cc(NC(=O)C(=O)O)cc(C)c1Oc1ccc(O)c2c1CCC2`, the outcome in assay [1], in assay [2], in assay [3], in assay [4], in assay [5] and in assay [6] was inactive. The outcome in assay [7], in assay [8], in assay [9] and in [10] was inactive.

For `NS(=O)(=O)c1cc2c(cc1Cl)NCNS2(=O)=O`, the result in assay [1], in [2], in assay [3], in assay [4], in [5] and in [6] was inactive. The outcome in assay [7], in assay [9] and in assay [10] was inactive.

`C=CCc1ccc(O)c(OC)c1`: the result in assay [1], in assay [2], in assay [3], in assay [4], in [5] and in assay [6] was inactive. For the same compound, the result in assay [7], in [9] and in assay [10] was inactive.

In the case of `CC(=O)C(C)=CC1C(C)=CCCC1(C)C` (stereo not given), the result in assay [1], in assay [2], in [3], in assay [4], in assay [5] and in assay [6] was inactive. Also, the result in assay [7], in [8], in [9] and in [10] was inactive.

As for `Cc1c(C(=O)O)c(O)cc2c1C(=O)c1c(O)c([C@@H]3O[C@H](CO)[C@@H](O)[C@H](O)[C@H]3O)c(O)c(O)c1C2=O`, the outcome in assay [1], in assay [2], in assay [3], in assay [4], in assay [5] and in [6] was inactive. The outcome in assay [7] and in assay [10] was inactive. Besides, the AC50 in assay [9] is 3.88 µM (active).

Consider `COc1ccc(C)cc1N`, for which the result in assay [1], in assay [2], in [3], in assay [4], in assay [5] and in assay [6] was inactive. The result in assay [7], in assay [9] and in assay [10] was inactive.

The term AC50 denotes the concentration at which the activity in the assay is half-maximal.
